Measured values taken from ChEMBL document CHEMBL2218924, “A broad activity screen in support of a chemogenomic map for kinase signalling research and drug discovery” (Biochem J, 2013).

How the values were obtained:
[1] = target: T1, Mitogen-activated protein kinase 12 (Homo sapiens) (UniProt P53778); conditions: at 1 µM
T1 sequence (whole entry): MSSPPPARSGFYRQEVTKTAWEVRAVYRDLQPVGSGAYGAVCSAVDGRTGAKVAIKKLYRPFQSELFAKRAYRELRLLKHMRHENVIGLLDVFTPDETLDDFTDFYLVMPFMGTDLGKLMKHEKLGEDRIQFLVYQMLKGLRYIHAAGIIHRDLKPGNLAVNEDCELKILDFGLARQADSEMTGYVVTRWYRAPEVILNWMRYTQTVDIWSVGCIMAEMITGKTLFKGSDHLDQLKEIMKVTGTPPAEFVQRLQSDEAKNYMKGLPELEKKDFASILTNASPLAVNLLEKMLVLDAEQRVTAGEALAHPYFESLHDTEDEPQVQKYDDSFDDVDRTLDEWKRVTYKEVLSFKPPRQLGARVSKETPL

[2] = target: T1, Mitogen-activated protein kinase 12 (Homo sapiens); conditions: at 10 µM

Row | Compound | residual activity [1] [%] | residual activity [2] [%]
1 | COc1ccc(S(=O)(=O)N(CCO)c2ccccc2CN(C)C/C=C/c2ccc(Cl)cc2)cc1 | 99 | 95
2 | Cn1c2ccccc2c2c3c(c4c5ccccc5n(CCC#N)c4c21)CNC3=O | 61 | 61
3 | O=c1cc(N2CCNCC2)oc2c(-c3ccccc3)cccc12 | 92 | 105
4 | Oc1c2ccccc2c2c3c(cccc13)N=N2 | 82 | 61
5 | CCC(=O)Nc1ccc2ncnc(Nc3cccc(Br)c3)c2c1 | 101 | 93
6 | CC(C)n1cnc2/c(=N/c3cccc(Cl)c3)nc(NCCO)[nH]c21 | 96 | 99
7 | O=C1NC(=O)c2cc(Nc3ccc(F)cc3)c(Nc3ccc(F)cc3)cc21 | 99 | 82
8 | O=C(c1ccccc1)c1ccc(N2CCOCC2)cc1O | 100 | 100
9 | NC(=O)c1ccc2[nH]c(-c3ccc(Oc4ccc(Cl)cc4)cc3)nc2c1 | 93 | 92
10 | O=C1NC(=O)c2c1c1c3ccccc3[nH]c1n1cncc21 | 95 | 87
11 | O=C1NC(=O)/C(=C/c2ccc3c(c2)OC(F)(F)O3)S1 | 110 | 113
12 | CCOc1cc2ncnc(Nc3cccc(Br)c3)c2cc1OCC | 103 | 98
13 | C[C@@H](N)[C@H]1CC[C@H](C(=O)Nc2ccncc2)CC1 | 111 | 111
14 | O=C(CCCc1ccc(-c2ccccc2F)cc1)Nc1ccc(O)cc1 | 101 | 100
15 | CC(=O)O/N=C1\C(=C2\C(=O)Nc3cc(Br)ccc32)Nc2ccccc21 | 94 | 92
16 | O=[N+]([O-])c1ccc(-c2nc(-c3ccc(F)cc3)c(-c3ccncc3)[nH]2)cc1 | 101 | 93
17 | CC#CC(=O)Nc1cc2c(Nc3ccc(F)c(Cl)c3)ncnc2cn1 | 103 | 95
18 | CCCC(=O)Oc1ccc2[nH]c(C(=O)c3cc4ccccc4[nH]3)cc2c1 | 96 | 98
19 | Nc1ccc2ncnc(NCCc3ccc(Oc4ccccc4)cc3)c2c1 | 107 | 108
20 | CNc1cc2c(Nc3cccc(Br)c3)ncnc2cn1 | 105 | 95

Row | Compound | residual activity [1] [%] | residual activity [2] [%]
21 | COc1ccc(OC)c2c(=S)c3ccccc3[nH]c12 | 95 | 91
22 | O=c1c2ccccc2[nH]c(=S)n1CCN1CCC(=C(c2ccc(F)cc2)c2ccc(F)cc2)CC1 | 115 | 90
23 | CO[C@H]1C[C@@H]2CC[C@@H](C)[C@@](O)(O2)C(=O)C(=O)N2CCCC[C@H]2C(=O)O[C@H]([C@H](C)C[C@@H]2CC[C@@H](O)[C@H](OC)C2)CC(=O)[C@H](C)/C=C(\C)[C@@H](O)[C@@H](OC)C(=O)[C@H](C)C[C@H](C)/C=C/C=C/C=C/1C | 95 | 94
24 | O=C1c2ccccc2-[n+]2ccc3c([nH]c4ccccc43)c21 | 89 | 100
25 | Cn1nc2c3c(cccc31)C(=O)c1ccccc1-2 | 99 | 96
26 | O=C(Nc1cccc(Nc2cc(Nc3cccc(C(F)(F)F)c3)ncn2)c1)C1CC1 | 94 | 92
27 | Cc1ccc(S(=O)(=O)/C=C/C#N)cc1 | 92 | 92
28 | O=C1NC(=O)C(c2c[nH]c3ccccc23)=C1c1c[nH]c2ccccc12 | 99 | 51
29 | Cc1nc(-c2ccccc2)c(-c2ccncc2)o1 | 106 | 103
30 | CCN(CC)CCCCN1c2ccccc2Oc2ccc(Cl)cc21 | 131 | 100
31 | c1ccc2c(-c3ccncc3)c[nH]c2c1 | 100 | 94
32 | CC(C)c1nn(-c2c(Cl)cccc2Cl)c2nc(Cc3ccc(OCCO)cc3)[nH]c(=O)c12 | 105 | 101
33 | CC(C)n1cnc2c(NCc3ccccc3)nc(NCCCO)nc21 | 100 | 101
34 | CC[n+]1c(/C=C/N(C)c2ccccc2)n(-c2ccccc2)c2ccc(-c3nc4ccccc4s3)cc21 | 111 | 94
35 | COc1ccc(Cl)cc1NC(=O)Nc1cc(C)nc2ccccc12 | 95 | 85
36 | Cc1nc2cc3nc(-c4cccs4)cnc3cc2n1C | 114 | 100
37 | O=c1cc(-c2cccc3c2Sc2ccccc2S3)oc(N2CCOCC2)c1 | 104 | 101
38 | COc1cc2ncnc(N3CCN(C(=O)Nc4ccc(Oc5ccccc5)cc4)CC3)c2cc1OC | 93 | 99
39 | O=C1NC(=O)c2c1c1c3ccccc3[nH]c1c1[nH]c3cc(Br)ccc3c21 | 96 | 88
40 | N#CC(C#N)=C(N)/C(C#N)=C/c1ccc(O)cc1 | – | 92

Row | Compound | residual activity [1] [%] | residual activity [2] [%]
41 | Oc1cccc(-c2nc(N3CCOCC3)c3oc4ncccc4c3n2)c1 | – | 86
42 | COc1ccc(CNc2nc(N(CCO)CCO)nc3c2ncn3C(C)C)cc1 | 109 | 99
43 | CN(C)c1ccc(/C=C2\C(=O)Nc3ccccc32)cc1 | 113 | 83
44 | Cn1cc(/C=C2\C(=O)Nc3ccc(S(N)(=O)=O)cc32)c2ccccc21 | 99 | 104
45 | COc1ccc2c(c1)c(C1=C(c3c[nH]c4ccccc34)C(=O)NC1=O)cn2CCCN(C)C | 100 | 100
46 | Oc1ccc(Nc2nc(-c3ccc(Cl)cc3)cs2)cc1 | 112 | 100
47 | Cc1cccc(-c2[nH]c(C(C)(C)C)nc2-c2ccc3c(c2)OCO3)n1 | 104 | 100
48 | NC(=O)Nc1sc(-c2ccc(F)cc2)cc1C(N)=O | 90 | 82
49 | COc1cccc(-c2cc(=O)c3ccccc3o2)c1N | 102 | 96
50 | COc1cc2nccc(Oc3ccc(NC(=S)NC(=O)c4ccccc4C)cc3)c2cc1OC | 99 | 94
51 | COc1cc2ncnc(Nc3cccc(Cl)c3)c2cc1OC | 116 | 103
52 | c1ccc(-c2cnc(Nc3ccc(OCCN4CCCC4)cc3)s2)cc1 | 115 | 100
53 | O=C1C(Cl)=C(N2C(=O)CCC2=O)C(=O)c2ccccc21 | 96 | 99
54 | Nc1nc(Nc2ccc(S(N)(=O)=O)cc2)nn1C(=O)c1c(F)cccc1F | – | 67
55 | CO[C@@H]1[C@H](N(C)C(=O)c2ccccc2)C[C@H]2O[C@]1(C)n1c3ccccc3c3c4c(c5c6ccccc6n2c5c31)C(=O)NC4 | 104 | 87
56 | N#C/C(=C1/Nc2ccccc2S1)c1ccnc(NCCc2cccnc2)n1 | 96 | 72
57 | N#C/C(=C(\N)Sc1ccc(N)cc1)c1ccccc1C(F)(F)F | 104 | 105
58 | Cn1cnc2cc3c(Nc4cccc(Br)c4)ncnc3cc21 | 104 | 89
59 | Cn1sc(=O)n(Cc2ccccc2)c1=O | 90 | 97
60 | COc1cc2ncnc(Nc3ccc(O)c(Br)c3)c2cc1OC | 98 | 97
